Source: PubChem BioAssay AID652015 (National Center for Advancing Translational Sciences (NCATS), 2013)
Results filed as inconclusive are left out. Calls of active or inactive are those of the source. Calls come from the whole dose curve; as a rule, active = well fitted inhibition curve with a large enough effect; inconclusive = small, poorly fitted or top-dose-only effect; inactive = no such curve, though single readings can be large or run the other way.

Each compound was assayed against Coelenterazine h 2-monooxygenase (Renilla reniformis) (UniProt P27652) (assay: qHTS Assay for Inhibitors of Sea Pansy Luciferase from the GSK Published Protein Kinase Inhibitor Set). Details: purified Renilla luciferase, luminescence; series mostly up to 57.5 µM; activity change, negative = inhibition: at the top concentration.
How it was run: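 qHTS (roughly 60 uM down to 300 pM) against 1 nM Renilla luciferase, substrate coelenterazine h 5 uM, Tris acetate pH 7.5 buffer with NaCl, Tween-20 and BSA. Luminescence measured after an average 2 min incubation.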
Potency is the fitted concentration of half-maximal effect.

Chain of Coelenterazine h 2-monooxygenase (Renilla reniformis) (P27652 whole entry, looked up): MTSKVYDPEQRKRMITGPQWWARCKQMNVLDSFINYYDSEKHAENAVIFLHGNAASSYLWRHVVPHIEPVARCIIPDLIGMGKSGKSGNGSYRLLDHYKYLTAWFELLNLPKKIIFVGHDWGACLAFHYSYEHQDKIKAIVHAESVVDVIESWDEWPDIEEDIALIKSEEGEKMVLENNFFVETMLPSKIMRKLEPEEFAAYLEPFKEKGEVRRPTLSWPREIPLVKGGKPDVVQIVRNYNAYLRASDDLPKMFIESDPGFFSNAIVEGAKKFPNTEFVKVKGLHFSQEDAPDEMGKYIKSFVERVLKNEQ

Structure (SMILES)	activity change, negative = inhibition	Potency
COc1ccccc1Oc1nccc(-c2c(-c3ccc(F)cc3)ncn2C2CCNCC2)n1	8.41% (inactive)	–
COc1ccc2c(-c3ccnc(Nc4cccc(OC(F)(F)F)c4)n3)cnn2n1	43.3% (inactive)	–
CN(C)CCCNc1nccc(-c2c(-c3ccc(F)cc3)nn3cc(C(F)(F)F)ccc23)n1	8.87% (inactive)	–
CC(Oc1cc(-n2cnc3ccc(OCC(O)CO)cc32)sc1C(N)=O)c1ccccc1Cl (centres undefined)	27.6% (inactive)	–
NC(=O)c1cccc(Nc2nccc(Nc3cccc4[nH]ncc34)n2)c1	18.3% (inactive)	–
CCn1c(-c2nonc2N)nc2c(C#CC(C)(C)O)nc(CN3CCCC3)cc21	21.5% (inactive)	–
CN(c1ccc(NC(=O)NCCN2CCOCC2)cc1)c1ccnc(Nc2ccc(CS(C)(=O)=O)cc2)n1	30.7% (inactive)	–
Nc1ccc(C#Cc2cncnc2Nc2ccc(OCc3cccc(F)c3)c(Cl)c2)cc1	12.3% (inactive)	–
Cc1cc(O)cc(C)c1C=Cc1cncc(-c2nn[nH]n2)c1	35.1% (inactive)	–
O=C(O)c1ccc(Oc2nccc(-c3c(-c4ccc(F)cc4)ncn3C3CCNCC3)n2)cc1	36% (inactive)	–
Cc1ccc(NC(=O)CC2CC2)cc1-c1ccc(C(=O)NCC2CC2)cc1	38.6% (inactive)	–
CN1CCN(Cc2ccc(-c3cc4ncnc(Nc5ccc(OCc6cccc(F)c6)c(Cl)c5)c4s3)o2)CC1	–	20.6 µM (active)
CN1CCC(n2cnc(-c3ccc(F)cc3)c2-c2ccnc(Nc3ccccc3)n2)CC1	23.2% (inactive)	–
O=C1NC(=O)C(c2ccccc2)=C1Nc1ccccc1	16.4% (inactive)	–
CNC(=O)c1cncc(C=Cc2ccccc2C)c1	53.9% (inactive)	–
O=C(Nc1n[nH]c2cc(-c3ccc(F)cc3)ccc12)C1CC1	46.1% (inactive)	–
Cc1cc(O)cc(C)c1C=Cc1cncc(C(N)=O)c1	28.5% (inactive)	–
Nc1nonc1-c1nc2cnccc2n1C1CC1	21.9% (inactive)	–
N#Cc1c(NC(=O)c2cccc3ccccc23)sc2c1CCCC2	9.19% (inactive)	–
CCCN1CCC(Oc2cc(Nc3nc(Nc4cccc(F)c4C(N)=O)c4cc[nH]c4n3)c(OC)cc2Cl)CC1	64.1% (inactive)	–

Structure (SMILES)	activity change, negative = inhibition	Potency
Cc1ccc(C(=O)NC(C)C)cc1-c1ccc(C(=O)NCC2CC2)cc1	26.6% (inactive)	–
CC(C)COC(=O)c1ccc2[nH]c(O)c(C=Nc3ccc(S(N)(=O)=O)cc3)c2c1	37.1% (inactive)	–
Fc1ccc(-c2ncn(C3CCNCC3)c2-c2ccnc(Oc3cccc(C(F)(F)F)c3)n2)cc1	0.701% (inactive)	–
CN(C)CCCn1c(-c2nonc2N)nc2cnccc21	11.9% (inactive)	–
CC1(C)CC(n2cnc(-c3ccc(F)cc3)c2-c2ccnc(N)n2)CC(C)(C)N1	31.7% (inactive)	–
O=C(Nc1n[nH]c2cc(-c3cc(F)ccc3F)ccc12)C1CC1	12.6% (inactive)	–
CCOc1ccc2c(-c3ccnc(Nc4cccc(C(F)(F)F)c4)n3)cnn2n1	26.7% (inactive)	–
Nc1nccc(C#Cc2cncnc2Nc2ccc(OCc3cccc(F)c3)c(Cl)c2)n1	1.01% (inactive)	–
COC(=O)Nc1nc2ccc(Oc3ccc(NC(=O)Nc4ccccc4)cc3)cc2[nH]1	-9.9% (inactive)	–
CS(=O)(=O)CCNCc1ccc(-c2ccc3ncnc(Nc4ccc(OCc5cccc(F)c5)c(C(F)(F)F)c4)c3c2)o1	48.1% (inactive)	–
Fc1ccc(-c2ncn(C3CCNCC3)c2-c2ccnc(Oc3cccc(F)c3)n2)cc1	26.3% (inactive)	–
COc1cc(Nc2ncc3c(C)nc(-c4cccc(C(F)(F)F)c4)n3n2)cc(OC)c1OC	6.69% (inactive)	–
CNC(=O)c1sc(-n2cnc3cc(OC)c(OC)cc32)cc1OCc1ccccc1C(F)(F)F	22.9% (inactive)	–
COc1cccc(-n2ncc3c(NN=Cc4ccc(C(=O)NCCN(C)C)cc4)ncnc32)c1	19.8% (inactive)	–
COc1cc2c(cc1Nc1nc(Nc3ccsc3C(N)=O)c3cc[nH]c3n1)N(C(=O)CN(C)C)CCC2(C)C	25% (inactive)	–
NCc1ccc(-c2nc(-c3ccc(Cl)c(O)c3)c(-c3ccncc3)[nH]2)cc1	13% (inactive)	–
CS(=O)(=O)CCNCc1coc(-c2ccc3ncnc(Nc4ccc(OCc5ccccc5)cc4)c3c2)c1	1.49% (inactive)	–
Cc1ccc2[nH]c(O)c(N=Nc3ccc(S(N)(=O)=O)cc3)c2c1	30% (inactive)	–
COc1cc(C=NNc2ncnc3[nH]ncc23)ccc1O	36.2% (inactive)	–
